Rows were chosen to be rich in hits. Some 2.4% of all compounds tested hit in one or more screens of this group.
POLH inh: DNA polymerase eta (human) inhibition. Q9Y253. recombinant Pol eta, fluorescent DNA replication assay. Potency, µM (titrated, usually from 114 µM), inactives show at the highest dose activity change, negative = inhibition, usual class: inhibitors. hit rate 1.2% among 390,000; note: % is set by controls: 0 for no effect and ±100 for the full control effect
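Pol eta at 10 nM preincubated with compounds 15 min at room temperature; reaction started with fluorescent substrate (50 nM final) and read kinetically at 0 and 10 min.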
POLK inh: inhibitors of human DNA polymerase kappa; Q9UBT6; purified Pol kappa, fluorescent DNA synthesis assay, 10 min; Potency, µM (highest dose often 107 µM), inactives show at the highest dose activity, negative = inhibition, actives largely listed as inhibitors; hit rate 0.53% among 400,000; AID 588579; note: % is set by controls: 0 for no effect and ±100 for the full control effect
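Activity was followed as the change in fluorescence between reads at 0 and 10 min after starting the reaction with 50 nM substrate. Beforehand, 10 nM polymerase had been preincubated with compound for 15 min at room temperature.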
FEN1 inhibitor: human FEN1 inhibition; Recombinant FEN1 flap cleavage, fluorescence, 15 min; Potency, µM (doses to about 114 µM), without a hit: at the top dose activity change, negative = inhibition, most hits filed as inhibitors; hit rate 0.35% among 390,000; AID 588795; note: % is set by controls: 0 for no effect and ±100 for the full control effect; nearly all actives have a fitted effect of over 65% in size
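In this screen, 50 nM flap DNA substrate was added to 10 nM FEN1 pretreated with compound for 15 min at room temperature; cleavage was followed with reads at 0 and 15 min, and Hill fitting gave concentration–response parameters.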
TDP1 block: blocks human tyrosyl-DNA phosphodiesterase 1; AID 485290; Potency, µM (series often up to 130 µM), without a hit: at the top dose activity change, negative = inhibition, most hits filed as inhibitors; recombinant TDP1, AlphaScreen DNA substrate cleavage; hit rate 0.28% among 350,000; Q9NUW8; note: % is set by controls: 0 for no effect and ±100 for the full control effect; nearly all actives have a fitted effect of over 40% in size
Target sequence (Q9NUW8 whole entry, looked up): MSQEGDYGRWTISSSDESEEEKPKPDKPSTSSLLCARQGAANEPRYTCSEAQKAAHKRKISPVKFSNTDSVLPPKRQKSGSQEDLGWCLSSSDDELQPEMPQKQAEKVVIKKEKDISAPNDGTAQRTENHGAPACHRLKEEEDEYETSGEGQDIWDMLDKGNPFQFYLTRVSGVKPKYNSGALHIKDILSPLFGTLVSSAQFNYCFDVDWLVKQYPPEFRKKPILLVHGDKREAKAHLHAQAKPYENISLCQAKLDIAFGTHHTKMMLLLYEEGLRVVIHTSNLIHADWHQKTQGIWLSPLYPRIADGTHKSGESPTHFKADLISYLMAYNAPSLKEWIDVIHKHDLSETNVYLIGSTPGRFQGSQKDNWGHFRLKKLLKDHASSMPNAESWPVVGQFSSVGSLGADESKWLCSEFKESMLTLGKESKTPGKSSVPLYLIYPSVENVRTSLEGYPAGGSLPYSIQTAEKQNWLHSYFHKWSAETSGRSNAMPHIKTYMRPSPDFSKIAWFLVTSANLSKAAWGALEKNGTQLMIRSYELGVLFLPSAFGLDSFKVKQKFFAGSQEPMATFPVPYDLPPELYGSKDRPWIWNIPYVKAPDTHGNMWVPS
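Recombinant E. coli-expressed Tdp1 (1 nM) preincubated with compound 15 min at RT, then 5'-biotin/3'-phosphotyrosine-FITC DNA substrate (15 nM) added for 5 min. AlphaScreen beads (10 ug/ml) added, 10 min RT; tyrosine-FITC cleavage read as signal loss.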
POLI inh: blocks human DNA polymerase iota activity; Pol iota fluorescent replication assay, 10 min; Potency, µM (highest dose often 115 µM), for inactives: top-dose activity, negative = inhibition, usual class: inhibitors; hit rate 1% among 390,000; AID 588590
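Pol iota at 10 nM preincubated 15 min with compounds at room temperature; reaction started with fluorescent substrate, 50 nM final. Fluorescence read kinetically at 0 and 10 min; buffer-only wells as negative control.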
Pol beta inh: DNA polymerase beta (human) inhibition. P06746. hit rate 1.3% among 340,000. Pol beta primer extension/strand displacement, fluorescence kinetic. Potency, µM (series often up to 114 µM), inactives show at the top dose activity change, negative = inhibition, usual class: inhibitors; note: % is set by controls: 0 for no effect and ±100 for the full control effect
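Human Pol beta at 10 nM; strand-displacement substrate 50 nM final. Compound exposure 15 min at room temperature before start, reaction 10 min at room temperature.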
* = called active by the depositor; ? = inconclusive; · = no result shown; [ ] = another dose, or the depositor's remark. Calls come from the whole dose curve; as a rule, active = well fitted curve in the direction sought with a large enough effect; inconclusive = small, poorly fitted or top-dose-only effect, or another doubt; inactive = no such curve, though single readings can be large; an effect the other way counts as inactive or inconclusive. Potency is the fitted concentration of half-maximal effect.

SMILES	POLH inh	POLK inh	FEN1 inhibitor	TDP1 block	POLI inh	Pol beta inh
Cc1ccc(C)c(N2CCN(C(=O)Cn3cnc4sc(C)c(S(=O)(=O)N5CCN(c6ncccn6)CC5)c4c3=O)CC2)c1	-17%	-9%	12%	12%	4%	-19%
COc1cc(NC(=O)c2cc([N+](=O)[O-])ccc2NC(=O)CNCc2ccccn2)cc(OC)c1	?	4%	?	56µM*	70%	?
COc1cc(CNC(C)c2ccccc2)cc(Br)c1OCc1ccccc1 (stereo unspecified)	-9%	-5%	-19%	·	18%	2%
COc1cc(/C=N/NC(=O)c2cccnc2)ccc1OCC(=O)Nc1ccc(C)cc1	?	?	-2%	?	?	13µM*
COc1cccc(C2c3c(ncn(-c4cccc(OC)c4)c3=N)Oc3ccc4ccccc4c32)c1 (stereo unspecified)	·	·	·	5%	·	·
COc1cccc(CNC(=O)C(Cc2ccccc2)NS(=O)(=O)c2ccc3c(c2)CCN3C(C)=O)c1 (stereo unspecified)	-9%	-4%	8%	7%	-5%	-21%
CC(=O)n1cc(C=O)c2ccccc21	·	0%	-6%	·	31%	·
CCc1cccc(NC(=O)CCS(=O)(=O)c2ccc(C)cc2)c1	-17%	5%	-3%	-5%	6%	25%
CN(C)c1ccc(/C=C/c2cc[n+](C)c3ccc4ccccc4c23)cc1	·	-34%	?	·	-8%	·
COc1ccc(CC(=O)OCC(=O)Nc2ncc(Cl)c(C)c2Cl)cc1	20µM*	-38%	-7%	-11%	?	·
O=C(COC(=O)c1ccc(Br)o1)NCc1ccco1	10µM*	?	-10%	·	50µM*	·
O=c1cc(-c2ccccc2)nc2c(-c3ccccc3)c(C(F)(F)F)[nH]n12	?	-12%	-6%	3%	20%	79µM*
CCOC(=O)c1sc2nc3c(SCC(=O)O)cc(C(=O)c4ccccc4O)cn3c(=O)c2c1C	?	-24%	?	3%	?	3.2µM*
Cc1ccc(-c2cc(C(F)(F)F)n3nc(-c4cccc(Br)c4)cc3n2)cc1	-5%	?	-21%	·	89µM*	44%
O=C(CN1C(=O)S/C(=C\c2ccc(Cl)cc2)C1=O)NNC(=O)c1ccccc1O	?	-36%	-24%	-2%	?	50µM*
Cc1cccc(NC(=O)Cn2cc(C(=O)c3ccco3)c3ccccc32)c1C	79µM*	-39%	0%	-15%	?	?
CC(C)c1nn2c(=O)cc(COC(=O)c3cccs3)nc2s1	-18%	-8%	2%	5%	24%	-1%
COc1ccc(-c2nnc(SCC(=O)Nc3c(C)cccc3C)nc2-c2ccc(OC)cc2)cc1	-20%	-13%	-11%	·	-22%	-13%
COc1cc(-c2nc3sccn3c2Nc2cccc(C)c2)ccc1O	1%	-11%	-4%	11%	11%	?
COc1cc(/C=C2\CCCc3c2nc2ccccc2c3C(=O)O)cc(OC)c1O	8%	4%	45µM*	-14%	2%	6%
CC(=O)C1=C(c2ccccc2)NC(=S)NC1c1ccc(O)c(O)c1 (stereo unspecified)	?	-49%	-3%	-3%	18µM*	4µM*
O=C(COC(=O)c1n[nH]c2ccccc12)NC(=O)NC12CC3CC(CC(C3)C1)C2	?	-8%	4%	-2%	-45%	35µM*
CCc1cc2c(s1)c1cnn(Cc3ccccc3F)c(=O)c1n2C	·	·	·	-1%	·	·
O=[N+]([O-])c1cc(/C=N\Nc2nc(-c3ccccc3)cs2)ccc1O	79µM*	-25%	?	11%	?	40µM*

Screens from PubChem BioAssay.
